Screening data (PubChem BioAssay)
The list is not random: actives were taken first. Their share in the collection is about 4.6%.
ABHD5 PLIN5 PPI – inhibitors of human ABHD5-perilipin-5 interaction. Split G. princeps luciferase complementation, luminescence, 4 h. inhibition, % at 4 µM. Q00G26+Q8WTS1. 0.78% of 360,000 active;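 active = inhibition above the mean inhibition across every tested compound plus 3 SD, cut at about 22% in these data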;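 also: 0% = DMSO only wells and the 100% control is not disclosed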
CF NFkB inh – cystic fibrosis NF-kB activation inhibition. KKLEB NF-kB-GFP reporter, PAF-induced, GFP fluorescence overnight. inhibition, % at 5 µM. 0.86% of 360,000 active. AID 588850;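 active = at least 50% inhibition at 5 µM, scaled per plate between neutral and stimulator controls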;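 also: PAF is a Pseudomonas aeruginosa culture filtrate used as stimulus; plate controls were PAF-stimulated DMSO wells for no effect and unstimulated DMSO wells for full effect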
HIF-2a block – HIF-2a inhibition | inhibition, % at 18.8 µM | AID 624352 | 786-0 RCC cells HIF-2a reporter, luciferase luminescence, overnight | 0.72% of 360,000 active;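 active = inhibition of the luminescence signal of 40% or more relative to plate controls, in a single-dose primary screen at 18.75 µM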
Mdm2-MdmX inh – disrupts the human Mdm2-MdmX interaction. O15151+Q00987. SaOS-2 split-luciferase Mdm2/MdmX complementation, luminescence. inhibition, % at 8 µM. 3% of 330,000 active. AID 485346;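 active = inhibition of at least 50% at 8 µM in the primary screen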
KKLEB tox – counter-screen for CF NF-kB inhibitors: cytotoxicity; KKLEB CF airway cells viability, ATPlite luminescence, overnight; stronger effect = lower value; cells stimulated with P. aeruginosa culture filtrate; activity change (cytotoxicity), % at 5 µM; 0.36% of 360,000 active; AID 602141;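 active = corrected activity change at or below -50% at 5 µM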
Peg3 promoter – inhibitors of Peg3 promoter. HeLa PEG-Prom luciferase reporter, luminescence, overnight. inhibition, % at 20 µM. 1.7% of 360,000 active. AID 588405;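 active = inhibition of at least 50% at 20 µM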
Mdm2-MdmX conf – human Mdm2/MdmX binding inhibition, confirmed; shares compounds with Mdm2-MdmX inh; luminescent assay; inhibition, % at 8 µM; 55% of 10,000 active; AID 489028; in the data active = inhibition above about 40%
FLuc counter – counter-screen for Mdm2/MdmX inhibitors: full-length luciferase; AID 504607; inhibition, % at 8 µM; 77% of 6,200 active; shares compounds with Mdm2-MdmX inh; SaOS-2 full-length luciferase counterscreen, luminescence;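 active = mean inhibition at 8 µM reaching about 37%, which flags the compound as non-specific, limit read from the data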;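 also: p53-null SaOS-2 cells with luciferase driven by a doxycycline-inducible promoter; compound on cells about two nights before reading with doxycycline added after day one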
Starred values were filed as active, the others as inactive; . = no result given.

SMILES	ABHD5 PLIN5 PPI	CF NFkB inh	HIF-2a block	Mdm2-MdmX inh	KKLEB tox	Peg3 promoter	Mdm2-MdmX conf	others
O=C(Nc1ccc2c(c1)OCCO2)c1ccccn1	-2	11	-70	9	-12	42	.
CCCC[C@@H]1CNC(=O)C(=O)N1CCCC	7	.	5	.	.	.	.
COc1ccc(N=C2S/C(=C\c3ccc(N4CCOCC4)o3)C(=O)N2CCc2c[nH]c3ccccc23)cc1	72*	-9	92*	95*	-16	101*	99*	FLuc counter=2
COc1ccc(-c2cc(C(F)(F)F)nc(S(=O)(=O)CCCC(=O)Nc3cccc(O)c3)n2)cc1OC	23*	86*	-9	73*	-80*	96*	36
CC(C)C[C@H](NC(=O)c1nc[nH]c1C(=O)N[C@@H](CCCCNC(=O)OC(C)(C)C)C(=O)OC(C)(C)C)C(=O)OC(C)(C)C	3	-15	21	73*	4	15	-17
COc1ccc(CNC(=O)COC(=O)[C@H](Cc2ccccc2)NC(=O)c2cccs2)cc1	11	10	9	4	0	-6	.
COc1ccc(NC(=O)CC2Nc3cc(C)c(C)cc3NC2=O)c([N+](=O)[O-])c1 (stereo not drawn)	4	-10	-2	88*	3	29	7
CCC1CCc2c(sc3nc(SCC(=O)NCc4ccco4)n(-c4ccccc4)c(=O)c23)C1 (stereo not drawn)	2	2	5	55*	-13	1	11
COc1ccc(S(=O)(=O)N2CC=C(c3ccccc3)CC2)cc1OC	-7	6	0	.	1	27	.
CCc1c(C#N)c(SCCC(=O)Nc2ccc(F)cc2)nc2c1C(=O)CC(C)(C)C2	-7	22	-14	56*	-13	18	11
Cc1ccccc1-c1nc(C(=O)NCC2CCCO2)cc2c1[nH]c1ccccc12 (stereo not drawn)	-6	19	4	57*	0	46	28
CC(=O)c1cn(-c2ccc(Cl)cc2)c(=O)[nH]c1=O	11	-2	9	4	3	3	.
O=C(NNC(=O)c1cccc2ccccc12)c1ccccc1O	7	-1	-50	52*	-17	-10	42*	FLuc counter=60*
O=C(N/N=C/c1ccc(N2CCOCC2)o1)c1ccccc1[N+](=O)[O-]	22	10	12	16	8	-2	.
CCOC(=O)c1c(CSc2ccc(CC)cc2)oc2ccc(O)c(CN(C)C)c12	21	38	6	86*	-21	98*	44*	FLuc counter=63*
Cc1c(C)n(C)c2ccc(C(=O)NCCc3ccco3)cc12	12	-16	-152	-16	-3	-174	.
C[C@@H]1CN([C@@H](C)CO)C(=O)c2cc(-c3ccncc3)cnc2O[C@H]1CN(C)C(=O)c1cccc(F)c1	4	-18	12	.	13	-1	.
Cc1ccc(C)n1-c1ccc(C(=O)NN)s1	-2	-8	15	4	-5	23	.
COC(=O)c1ccc2c(c1)sc(=NC(=O)CCS(=O)(=O)c1ccccc1)n2C	3	-10	-4	51*	-5	28	44*	FLuc counter=77*
COc1cc(-c2noc(C)c2/C=C/c2ccc(C(=O)O)cc2)cc(OC)c1OC	-1	-21	-7	-29	0	6	.
CN(C)CCCNC(=O)CC1C[C@H](C(=O)N2CCCCC2)[C@@]2(CCc3ccccc3)c3[nH]c4ccccc4c3CCN2C1=O (stereo partly drawn)	8	10	-13	83*	4	93*	24
Cc1ccccc1C(=O)Nc1ccc(-c2nc3ccc(C(=O)c4ccccc4)cc3[nH]2)cc1	-6	-11	-13	67*	-2	-21	33	FLuc counter=46*
COn1c2c(c3c4nonc4ccc31)CCCC2	-18	7	-27	59*	-2	24	47*	FLuc counter=55*
O=C(CSc1nc2cc(Cl)ccc2s1)N1CCN(C(=O)c2ccco2)CC1	4	-4	22	-21	-2	7	.
CCCCCCOC(=O)C(C#N)c1nc2ccccc2nc1N1CCOCC1 (stereo not drawn)	6	-5	23	12	-16	16	.
SMILES	ABHD5 PLIN5 PPI	CF NFkB inh	HIF-2a block	Mdm2-MdmX inh	KKLEB tox	Peg3 promoter	Mdm2-MdmX conf	others
COc1ccc(-c2ccnc(-c3ccc(O)cc3)n2)cc1	2	5	-170	52*	-11	-78	40	FLuc counter=84*
O=C(CSc1nncs1)NNC(=O)c1ccco1	6	-54	9	1	1	5	.
Cc1nc(SCC(=O)Nc2cccc(Cl)c2)n[nH]1	-6	-3	0	-6	-5	7	.
COc1ccc(CCNC(=O)c2ccc3c(c2)OCCO3)cc1	-5	7	-199	-64	5	-171	.
Cc1onc(-c2c(Cl)cccc2Cl)c1C(=O)N/N=C(\N)COc1ccc(Cl)cc1	21	-15	25	72*	-14	42	82*	FLuc counter=40*
O=C(CSc1nc2c(oc3ccccc32)c(=O)n1CC1CCCO1)NCc1ccccc1 (stereo not drawn)	-2	-24	10	66*	-2	17	17
COc1cccc(C(=O)Nc2cc(C(=O)NCCc3ccccc3)ccc2Cl)c1	-1	8	-104	2	5	-83	.
OCC[C@@H]1C[C@H](O)[C@@H](O)[C@]2(OCc3ccc4ccccc4c32)O1	-2	7	4	.	-33	-4	.
O=C(CN1C(=O)C2CC=CCC2C1=O)Nc1nc2ccccc2s1 (stereo not drawn)	5	0	-28	-4	8	-32	.
COc1ccc2c(c1)N(C[C@H](C)CN(C)C)c1ccccc1S2	12	14	1	.	-1	-12	.
Cc1nc2ccc(C(=O)NC(C)(C)C)cn2c1N(C)C(=O)CCc1ccccc1	3	-4	8	.	-9	6	.
COc1ccc(C(NC(=O)c2cccnc2)c2cc(Cl)c3cccnc3c2O)cc1OC (stereo not drawn)	-2	-2	10	75*	0	34	78*	FLuc counter=26
O=C(CN1CCN(c2ccccc2O)CC1)Nc1ccccc1C(=O)NCCc1ccccc1	-1	-3	-126	5	-9	-19	.
Cc1[nH]c2ccccc2c1/C=C/C(=O)c1ccccc1	4	-40	-213	1	5	-87	.
O=C1C=C(OCCF)CC(c2ccccc2C(F)(F)F)O1 (stereo not drawn)	7	.	4	.	.	.	.
